# Assays:
# Experiment in all cases: pooled miR-30 sensor sort-seq; sequence = guide strand
# Conditions in all cases: shRNA
# SDR9C7 = molecular target: SDR9C7
# SDHAF1 = molecular target: SDHAF1
# SEC11C = molecular target: SEC11C
# SCN4A = molecular target: SCN4A
# SEZ6L = molecular target: SEZ6L
# SH3YL1 = molecular target: SH3YL1
# SLC20A1 = molecular target: SLC20A1
# SLC22A7 = molecular target: SLC22A7
# Note: reference of the scale not given here.
sequence,measurement,setting,value
TTCGCTCTTGGTGACATCCAGT,sensor-assay potency score (higher = more potent),SDR9C7,-0.405
TGGACTGTCGCCGTCGTCAGGC,sensor-assay potency score (higher = more potent),SDHAF1,-0.932
TTTGATTACTCTGTGAACTATT,sensor-assay potency score (higher = more potent),SEC11C,-0.483
TCGATGCGCAGCACGTCGGACC,sensor-assay potency score (higher = more potent),SDHAF1,-1.24
TTCAACTTTAAAAACAACTATT,sensor-assay potency score (higher = more potent),SEC11C,-1.15
TGCGCAGCACGTCGGACCGCGG,sensor-assay potency score (higher = more potent),SDHAF1,-1.5
TCGTGGGGGTTCCTTGGACTGT,sensor-assay potency score (higher = more potent),SDHAF1,-2.02
TTGCAGTTCTTGAACCAGCGAT,sensor-assay potency score (higher = more potent),SDR9C7,-0.518
TTGAGCACGATGCAGATGGTGA,sensor-assay potency score (higher = more potent),SCN4A,-0.925
TACTCGATGCGCAGCACGTCGG,sensor-assay potency score (higher = more potent),SDHAF1,-1.32
TAGTCCTGTGTCATGAGGCGGA,sensor-assay potency score (higher = more potent),SCN4A,-0.484
TGCAGTAGTAGAACTTGCCGGC,sensor-assay potency score (higher = more potent),SCN4A,0.0253
TTGATGAGCATGTTCAGCGTTG,sensor-assay potency score (higher = more potent),SCN4A,-0.377
ATGAACTTTGATTACTCTGTGA,sensor-assay potency score (higher = more potent),SEC11C,-0.369
TGTCGCCGTCGTCAGGCTGGGA,sensor-assay potency score (higher = more potent),SDHAF1,-1.53
TGCTCGACAATCTTGAAGCAGG,sensor-assay potency score (higher = more potent),SCN4A,-1.33
TTACTCTGTGAACTATTGGAAT,sensor-assay potency score (higher = more potent),SEC11C,-1.07
TAGAGCTCACGCCTTATGCTGT,sensor-assay potency score (higher = more potent),SDR9C7,-0.719
ATGCTGCCGGAACTCTGCCCGC,sensor-assay potency score (higher = more potent),SDHAF1,-1.77
TACTCCACATTCTTGGACCAGG,sensor-assay potency score (higher = more potent),SCN4A,-1.18
TTGCCGAGAATGGCTGTCCGAT,sensor-assay potency score (higher = more potent),SDR9C7,-0.982
TTGTACAGGATGTCCACCTTGA,sensor-assay potency score (higher = more potent),SCN4A,0.539
TAACTTGTCAGTATAGATGCGG,sensor-assay potency score (higher = more potent),SDR9C7,-0.0735
TACAGGCTCAGAACCTGCCTCT,sensor-assay potency score (higher = more potent),SDHAF1,-0.402
TTGATGCTTTCGCTCTTGGTGA,sensor-assay potency score (higher = more potent),SDR9C7,-1.21
ATGCTGTTGATGACATCTCTGA,sensor-assay potency score (higher = more potent),SDR9C7,-0.812
TTATGTTTTTTAACTTGTCAGT,sensor-assay potency score (higher = more potent),SDR9C7,-0.963
TCCTTGGACTGTCGCCGTCGTC,sensor-assay potency score (higher = more potent),SDHAF1,-1.69
TTGGACTGTCGCCGTCGTCAGG,sensor-assay potency score (higher = more potent),SDHAF1,-1.17
AACTTGTCAGTATAGATGCGGA,sensor-assay potency score (higher = more potent),SDR9C7,-0.682
TTGTTCGCCCACTTTGTCCCTC,sensor-assay potency score (higher = more potent),SDR9C7,-0.717
TTGATGACATCTCTGACTCTGG,sensor-assay potency score (higher = more potent),SDR9C7,0.0736
TAAAACCTGGTAATAGAGCTGG,sensor-assay potency score (higher = more potent),SEC11C,-0.222
TGAACTATTGGAATGTCTCGTC,sensor-assay potency score (higher = more potent),SEC11C,0.149
ACTGTCGCCGTCGTCAGGCTGG,sensor-assay potency score (higher = more potent),SDHAF1,-1.04
TCGAGTGATCCACCTCTCCGGG,sensor-assay potency score (higher = more potent),SEZ6L,-1
TCCAGATACAATCTTCACCTTC,sensor-assay potency score (higher = more potent),SEZ6L,-0.983
TTTAGCAGAAGACTTCCTCTGC,sensor-assay potency score (higher = more potent),SH3YL1,0.193
TAACAGTCAATAAACTGCTTGC,sensor-assay potency score (higher = more potent),SLC20A1,0.0584
TAGCTCTTTGTACAGGCCGGAA,sensor-assay potency score (higher = more potent),SLC20A1,-1.38
ATGGCAAACATTACATAGCTGA,sensor-assay potency score (higher = more potent),SLC22A7,-0.95
TCGGAGGACACTAGCAGTCTAG,sensor-assay potency score (higher = more potent),SLC22A7,-0.985

# — the OligoGym collection
